Screening results from PubChem BioAssay.
The list is not random: actives were taken first. Their share in the collection is about 3.2%.
PLK1 PBD inh: qHTS for Inhibitors of PLK1-PDB (polo-like kinase 1 - polo-box domain): Primary Screen. Serine/threonine-protein kinase PLK1 (Homo sapiens), P53350. Plk1 PBD binding of FITC phosphopeptide, fluorescence polarization. Potency, µM, inactives show max response, negative = inhibition, most hits filed as inhibitors. 2.8% of 360,000 active; note: potency is the fitted concentration of half-maximal effect; series mostly up to about 57 µM; nearly all actives have a fitted effect of over 65% in size
Target sequence (P53350 whole entry, looked up, the tested form may be a part): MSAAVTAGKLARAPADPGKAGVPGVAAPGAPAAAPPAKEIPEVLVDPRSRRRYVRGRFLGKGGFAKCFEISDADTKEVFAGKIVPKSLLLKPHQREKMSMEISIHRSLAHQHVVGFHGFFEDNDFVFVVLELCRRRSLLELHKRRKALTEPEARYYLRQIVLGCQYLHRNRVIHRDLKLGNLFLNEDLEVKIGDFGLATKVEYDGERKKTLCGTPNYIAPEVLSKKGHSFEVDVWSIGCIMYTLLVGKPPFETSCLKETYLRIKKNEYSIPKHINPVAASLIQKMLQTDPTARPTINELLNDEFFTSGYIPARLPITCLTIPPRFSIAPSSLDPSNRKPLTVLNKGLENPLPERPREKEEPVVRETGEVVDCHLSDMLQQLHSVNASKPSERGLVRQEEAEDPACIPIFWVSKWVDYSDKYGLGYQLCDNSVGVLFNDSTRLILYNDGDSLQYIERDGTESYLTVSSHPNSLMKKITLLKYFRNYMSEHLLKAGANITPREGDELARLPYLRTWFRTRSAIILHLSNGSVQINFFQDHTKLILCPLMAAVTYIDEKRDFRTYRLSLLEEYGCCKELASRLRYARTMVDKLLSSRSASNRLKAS
FBPA coupling cs: qHTS Assay for Inhibitors of Fructose-1,6-bisphosphate Aldolase from Giardia Lamblia: Coupling assay counterscreen; AID 2472, 2010; coupling enzyme system counterscreen, AmpLite Red fluorescence; activity change, negative = inhibition, % at 58.2 µM, hits read low; 0.67% of 290,000 active; in the data active = activity change below about -30%
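Counterscreen lacking aldolase: glyceraldehyde-3-phosphate coupling-enzyme reagent preincubated 10 min at RT with compound (at 57.5 uM final), then substrate/coupling system with AmpLite Red added; fluorescence read at 525/598 nm after 20 min RT.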
USP1 inh: Inhibitors of USP1/UAF1: Primary Screen. Ubiquitin carboxyl-terminal hydrolase 1 (Homo sapiens), O94782. recombinant USP1/UAF1, Ub-Rhodamine cleavage fluorescence. Potency, µM (top dose mostly 57.1 µM), without a hit: at the highest dose activity change, negative = inhibition, most hits filed as inhibitors. 0.23% of 390,000 active. AID 743255, 2014; note: potency is the fitted concentration of half-maximal effect; nearly all actives have a fitted effect of over 60% in size
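In this screen, compounds sit with the deubiquitinase complex (1nM) for 15 min at room temperature before Ub-Rho is added at 150nM final. Fluorescence rise is then followed for 6 reads every 60 seconds.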
GALK inhibitor: qHTS Assay for Inhibitors of Human Galactokinase (GALK); P51570; Purified GALK, Kinase-Glo residual ATP luminescence; Potency, µM (doses to about 57.5 µM), for the others: at the highest dose activity change, negative = inhibition, usual class: inhibitors; 0.007% of 270,000 active; AID 1868, 2009; note: potency is the fitted concentration of half-maximal effect
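GALK at 5 nM final was combined with compound, 35 uM ATP and 100 uM galactose in HEPES pH8.0 with MgCl2 and DTT. The reaction ran one hour at room temperature before luminescent ATP detection.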
USP2a inh: qHTS Assay for Inhibitors of Ubiquitin-specific Protease USP2a Using CHOP2 as the Reporter. 0.01% of 330,000 active. USP2 core, Ub-CHOP2 coupled fluorogenic reporter, 485/531. AID 463254, 2010. Potency, µM (doses to about 38.3 µM), without a hit: top-dose activity change, negative = inhibition, hits mostly inhibitors;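 note: potency is the fitted concentration of half-maximal effect; plate controls were DMSO wells for no effect and full inhibition by NEM control for full effect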
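Deubiquitinase activity read as fluorescence (485/531 nm) after Ub-CHOP2 cleavage activates the enterokinase reporter on its substrate; USP2 core 10nM, Ub-CHOP2 and substrate 25nM each, 30min compound preincubation then 60min RT; data normalized to NEM, curves fitted.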
VDR inh: Inhibitors of the vitamin D receptor (VDR): qHTS; Vitamin D3 receptor (Homo sapiens), P11473; VDR-SRC2-3 peptide fluorescence polarization, 2 h; Potency, µM, inactives show max response, negative = inhibition, usual class: inhibitors; 0.93% of 400,000 active; AID 504847, 2011; note: potency is the fitted concentration of half-maximal effect
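Fluorescence polarization assay measuring small-molecule disruption of VDR binding to the coregulator peptide SRC2-3. Compounds were pin-transferred (23 nl) into the reagent mix and incubated 2 h at room temperature before reading.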
The depositor's hits bear a star; ? = inconclusive; nt = no result shown. Unless noted, calls come from the whole dose curve; as a rule, active = well fitted curve in the direction sought with a large enough effect; inconclusive = small, poorly fitted or top-dose-only effect, or another doubt; inactive = no such curve, though single readings can be large; an effect the other way counts as inactive or inconclusive. Unless noted, % is set by controls: 0 for no effect and ±100 for the full control effect.

SMILES	PLK1 PBD inh	FBPA coupling cs	USP1 inh	GALK inhibitor	USP2a inh	VDR inh
Cc1ccccc1NC(=O)CC(NCc1cccnc1)C(=O)O (centres undefined)	nt	nt	?	nt	nt	2.6%
CCCCC1Cc2[nH][nH]c(=O)c2C(c2ccc(F)cc2)O1 (centres undefined)	8.44µM*	nt	nt	nt	nt	nt
COc1cccc(C2=NOC(C(=O)NCc3ccccc3)C2)c1 (centres undefined)	-11.5%	1.7	-5.3%	3.4%	0.4%	16.3%
Cc1cc(NC(=O)c2cc(-c3ccccc3Cl)nc3ccccc23)no1	-14.5%	-6.9	-22.4%	4.6%	-8.4%	11.5%
COc1ccc(NC(=O)C2Cc3c(-c4ccc5c(c4)OCO5)ccnc3O2)cc1OC (centres undefined)	0.4%	nt	nt	nt	nt	nt
Cc1cc(Oc2nc3ccccn3c(=O)c2/C=C(\C#N)C(=O)NC2CCS(=O)(=O)C2)ccc1Cl (centres undefined)	-12.2%	0.9	-8.3%	3.8%	0.6%	31.6µM*
COC(=O)CCS(=O)(=O)c1ccc(Cl)cc1	-2.0%	3.4	-1.4%	0.5%	2.5%	-0.2%
O=C(c1cc(-c2ccc3c(c2)OCO3)on1)N1CCCCC1	-0.9%	-2.1	-17.2%	10.1%	3.2%	-9.0%
O=C(CCn1cnc2ccccc21)N/N=C/c1ccccc1O	8.44µM*	1.9	-24.6%	2.8%	-0.5%	-7.8%
Cn1nnnc1SCC(=O)NC(=O)Cc1ccccc1	2.99µM*	4.1	-23.0%	0.5%	-10.5%	-29.6%
Cc1cc(NC(=O)CSc2nnnn2-c2ccc(C(C)C)cc2)no1	26.7µM*	-3.0	-17.6%	-0.1%	0.5%	-29.7%
Cc1ccc(NC(=S)N(CCN(C)C)Cc2cccs2)c(C)c1	8.44µM*	-1.1	-20.4%	-0.6%	-0.2%	?
CCCCN(C)c1nc(-c2ccco2)c2c(c1C#N)CC(C)(C)OC2	29.9µM*	3.9	-14.8%	1.2%	-6.0%	20µM*
C#CCOCCOCCOCCNc1nc(N2CCN(C(=O)Cn3cc(CCCCN)nn3)CC2)nc(N2CCN(C(=O)[C@H]([C@@H](C)CC)n3cc(CCCCN)nn3)CC2)n1	-3.8%	nt	-12.5%	nt	1.2%	-13.0%
Cc1nn(C)cc1C(=O)/C=C/c1ccc([N+](=O)[O-])cc1	-7.1%	-0.3	-14.0%	-0.7%	-3.8%	-4.0%
COc1ccc2c(c1)CCc1cn[nH]c1-2	26.7µM*	-4.1	-13.9%	2.5%	4.7%	?
N#CCc1nn(-c2ccccc2)c2ncnc(N)c12	1.7%	1.4	-22.7%	-0.6%	1.1%	-4.3%
Cn1cnnc1SCC(=O)Nc1ccccc1C(=O)NC1CCCC1	0.1%	-0.3	-20.6%	2.8%	-0.9%	-4.7%
CN(CC(=O)Nc1cccc(Cl)c1)S(=O)(=O)c1ccc2c(c1)n(C)c(=O)c(=O)n2C	-7.6%	nt	5.0%	3.0%	0.4%	79.4µM*
COc1ccc(/C(C)=N/NC(=O)C2CC2)cc1	4.9%	-0.2	-19.4%	0.5%	-0.1%	-4.0%
O=c1ccsn1Cc1ccccc1	2.99µM*	-3.2	-10.0%	-2.4%	1.9%	?
Cc1nc(CSc2nsc(/C=C/N(C)C)c2C#N)cs1	-8.5%	-11.6	?	9.3%	0.1%	?
CC(C)(C)c1cnnn1-c1ccc(NC(=O)c2ccc3c(c2)OCO3)cc1	-2.9%	-0.2	-2.0%	0.2%	-0.3%	14.4%
CCOC(=O)c1c(/N=C/N(C)C)sc(/C=N/Nc2ccccc2)c1-c1ccc(Cl)cc1	29.9µM*	-1.5	-16.4%	-0.7%	-2.6%	?
CCCCc1cn([C@@H](CCCCN)C(=O)N2CCNCC2)nn1	21.2µM*	2.4	-35.6%	6.7%	3.0%	-21.8%
SMILES	PLK1 PBD inh	FBPA coupling cs	USP1 inh	GALK inhibitor	USP2a inh	VDR inh
O=c1[nH][nH]c2c1[C@H](c1ccc(F)cc1)O[C@H](CCC(F)(F)F)C2	7.52µM*	nt	nt	nt	nt	nt
Nc1c(C=C2C=CC(=O)C=C2)c(=O)nc2sc(CC(=O)N3CCOCC3)nn12	-13.4%	11.0	-14.2%	-0.3%	3.3%	-4.3%
CN1CCc2c(sc3c2C(=O)NC(c2ccc(OC(=O)c4ccccc4)cc2)N3)C1 (centres undefined)	nt	nt	-22.1%	nt	nt	44.7µM*
O=C(Oc1ccc2ccc(O)cc2c1)C1CCCCC1	4.23µM*	-11.0	?	-1.0%	-1.2%	?
COc1ccc(-n2nc3c(N4CCC(C(=O)NCc5cccc(C)c5)CC4)nnc(C)c3c2C)cc1	-14.6%	nt	-6.4%	-0.8%	2.6%	-1.3%
CC(O)(C#CCN1CCCCCC1)c1ccccc1 (centres undefined)	29.9µM*	1.3	-20.1%	5.2%	1.1%	-11.9%
Cc1ccc(C2=CC(c3ccccc3C)n3c(nc4ccccc43)N2)cc1 (centres undefined)	nt	nt	?	nt	nt	-11.1%
CC(C)(C)NC(=S)Nc1ccc(Nc2ccccc2)cc1	29.9µM*	2.8	-14.7%	-1.4%	-0.8%	-24.1%
COc1cc2c(cc1OC)/C(=C/C(=O)c1ccc([N+](=O)[O-])c(C)c1)NCC2	18.9µM*	1.7	-5.6%	0.7%	-0.9%	?
O=C(Cn1ncnn1)OCc1ccccc1Cl	1.6%	1.3	-13.6%	4.8%	2.0%	1.5%
NS(=O)(=O)c1ccc(NC(=S)NC2CCCCC2)cc1	10.6µM*	-11.1	-11.4%	-0.5%	9.0%	?
CC(C)(C)c1ccc(C(=O)N/C(=C\c2cccs2)C(=O)NCc2ccco2)cc1	-4.7%	1.3	-25.2%	2.8%	-18.6%	9.9%
CN(C)S(=O)(=O)c1cc(NC(=O)CN2CCOCC2)ccc1Cl	23.8µM*	0.5	5.2%	6.6%	3.8%	-18.2%
